Compound activity as filed in PubChem.
MITF inh = human MITF inhibition, primary screen; O75030; AlphaScreen MITF homodimerization, bead proximity signal; inhibition, % at 2.6 µM; 0.91% of 650,000 active; in the data active means inhibition above about 50%
TEAD-YAP inh = TEAD-YAP interaction inhibition. HEK-TIYL cells, TEAD-Gal4/YAP UAS-luciferase luminescence. inhibition, % at 9.12 µM. 1.4% of 640,000 active. AID 1259422; in the data active means inhibition above about 32%
FBW7 act = activators of human E3 ligase FBW7; Q969H0; AlphaScreen FBW7–phospho-cyclin E peptide binding, activator screen; normalized activity (activation), % at 26.1 µM; 0.13% of 650,000 active; in the data active means normalized activity above about 1.9%;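 further: purified mutant Fbw7 with reduced substrate affinity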
Target sequence (Q969H0 whole entry, looked up): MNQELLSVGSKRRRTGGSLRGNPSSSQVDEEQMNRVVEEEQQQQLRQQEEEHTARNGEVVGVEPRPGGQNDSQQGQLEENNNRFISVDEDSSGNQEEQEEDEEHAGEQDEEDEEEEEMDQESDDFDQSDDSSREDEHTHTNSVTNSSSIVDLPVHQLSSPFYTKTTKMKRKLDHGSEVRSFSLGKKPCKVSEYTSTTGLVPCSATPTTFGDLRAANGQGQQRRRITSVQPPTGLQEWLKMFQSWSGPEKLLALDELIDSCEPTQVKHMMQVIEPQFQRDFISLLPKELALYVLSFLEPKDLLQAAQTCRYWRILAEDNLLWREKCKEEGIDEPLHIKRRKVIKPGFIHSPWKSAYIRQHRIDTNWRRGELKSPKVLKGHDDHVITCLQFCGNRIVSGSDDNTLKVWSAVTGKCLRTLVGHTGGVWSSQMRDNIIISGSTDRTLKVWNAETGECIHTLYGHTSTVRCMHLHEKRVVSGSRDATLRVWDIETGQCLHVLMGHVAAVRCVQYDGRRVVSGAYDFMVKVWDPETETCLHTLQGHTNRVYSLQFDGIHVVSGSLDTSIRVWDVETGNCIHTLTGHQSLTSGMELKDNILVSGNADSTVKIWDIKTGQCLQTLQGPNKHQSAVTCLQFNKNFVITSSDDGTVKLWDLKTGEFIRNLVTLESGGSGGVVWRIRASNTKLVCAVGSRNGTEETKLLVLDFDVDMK
GPR151 ag = human GPR151 activation | Q8TDV0 | PathHunter beta-arrestin GPR151 cells, luminescence | activation, % at 11.2 µM | 1% of 650,000 active | AID 1508602; in the data active means activation above about 4.9%
A number is an active result; . = inactive; / = no result given. Rows were chosen to be rich in hits. Some 3.4% of all compounds tested hit in one or more screens of this group.

SMILES | MITF inh | TEAD-YAP inh | FBW7 act | GPR151 ag
CCN(CC)Cc1cc(O)c(CN(CC)CC)cc1O | 76 | . | . | .
CCCOC(=O)c1ccc(NC(=O)CCC(=O)OC)cc1 | . | . | . | .
CC(C)[C@H](NC(=O)c1ccco1)C(=O)OCC(=O)Nc1ccc(C(N)=O)cc1 | . | . | . | .
CC(C)c1ccc(NC(=O)COc2ccc(C(C)C)cc2)cc1 | . | . | . | .
CCOC(=O)C(=O)/C=C(\O)c1ccc(C)cc1 | . | . | . | .
c1ccc(-c2cn(-c3ccccc3)c3ncnc(N4CCOCC4)c23)cc1 | . | . | . | .
COC(=O)c1ccc2c(c1)C1C=CCC1[C@@H](c1ccc(C(=O)O)cc1)N2 (stereo partly drawn) | 66 | . | . | .
CS(=O)(=O)N1CCN(CCCOc2cccc(C#N)c2)CC1C(=O)N1CCOCC1 (stereo not drawn) | . | . | . | .
COC(=O)c1cccc(C(=O)Oc2ccc(Br)cc2)n1 | . | . | . | .
Cn1nc2c(c1NC(=O)C1CCCN(S(=O)(=O)c3ccc(Cl)s3)C1)CCC2 (stereo not drawn) | . | 33 | . | .
Cc1nc2cc(C(=O)OCC(=O)Nc3ccc(C#N)cc3)ccc2n1-c1ccccc1 | . | . | . | .
CCn1c(CSCc2ccc(F)cc2)nnc1SCC(=O)Nc1nc(C)cs1 | . | . | . | .
CCc1ccc(C2=CC(c3ccc(Cl)cc3)n3nnnc3N2)cc1 (stereo not drawn) | . | . | . | .
CC(Sc1nnc(-c2ccc(C(C)(C)C)cc2)o1)C(=O)Nc1nccs1 (stereo not drawn) | . | 52.1 | . | .
O=C1CCCN1C(=S)C(=S)N1CCCC1=O | . | 99.0 | . | .
Cc1nc2nc(-c3cccs3)cn2nc1C | . | . | . | .
O=S(=O)(c1ccc(F)c(F)c1)N1CCc2ccccc2C1 | . | . | . | .
N#CC1=C(N)C(C#N)(C#N)[C@@H](c2ccccc2)[C@@H]2CCCC=C12 | . | . | . | .
O=C(NO)c1ccc(Br)s1 | . | . | . | .
c1ccc(CN2CCC(Nc3ncnc4ccccc34)CC2)cc1 | . | 33 | . | .
Oc1c(C(c2cccs2)N2CCN(c3ccccn3)CC2)ccc2cccnc12 (stereo not drawn) | . | 91 | . | .
CCOC(=O)c1c(C)[nH]c(C(=O)OCC(=O)Nc2ccc(OCC)cc2[N+](=O)[O-])c1C | . | . | . | .
N#CCSc1nc2cc(C(=O)N3CCCC3)ccc2c(=O)n1-c1ccccc1 | . | . | . | .
COc1ccc(/C=N/Nc2ncnc3nc[nH]c23)cc1O | . | 36.9 | . | .
COc1ccc(Br)cc1/C=C1\C(=O)ON=C1C | 65 | . | . | .
SMILES | MITF inh | TEAD-YAP inh | FBW7 act | GPR151 ag
Clc1ccc(-c2nc3ccccc3c3nncn23)cc1 | . | . | . | .
CCOc1ccc2cc(C#N)c(SCC(=O)Nc3ccc4c(c3)OCCO4)nc2c1 | . | . | . | .
CCCNc1nc(NCCN2CCOCC2)nc2c1ncn2-c1ccsc1 | . | 34 | . | .
Cc1ccc(C(=O)Nc2ccc(C)c(C)c2)cc1 | . | 67 | . | .
CCOC(=O)CSc1ccc(C(=O)OCC)cc1[N+](=O)[O-] | . | . | . | .
N#CC1=C(SCC(=O)Nc2ccccc2Cl)NC(=O)CC1c1ccc(F)cc1 (stereo not drawn) | . | . | . | .
COc1ccc(/C=C/C(=O)Nc2ccc([N+](=O)[O-])cc2)cc1Br | . | . | . | .
c1cncc(N=c2scc(-c3cccs3)n2C2CCCC2)c1 | . | . | . | .
Cc1cc(C)nc(SCC(=O)Nc2ccnc3ccccc23)n1 | . | 41.4 | . | .
C/C(=N\NC(=O)C1COc2ccccc2O1)c1ccco1 (stereo not drawn) | . | 39 | . | .
CCOc1ccc(C2C(C(=O)OC)=CN(C(C)C)C=C2C(=O)OC)cc1OC | . | . | . | .
COc1ccc(/C=C/c2nc3ccccc3n2C)cc1 | . | 98.3 | . | .
Cc1ccc(-c2ncn(-c3ccc(Nc4nccc(-c5ccc(N)nc5)n4)cc3)n2)cn1 | . | 41.2 | 5.4 | .
CC(=O)c1ccccc1-c1ccc2c(c1)CC(CNC(=O)c1ccc3c(c1)OCCO3)O2 (stereo not drawn) | . | 37 | . | .
C=CCOc1ccc(/C=N/NC(=O)CC(=O)NCCOC)cc1OC | . | . | . | .
O=C1[C@H]2CN(CCCc3ccccc3)CCN2C(=O)[C@H]2CCCN12 | . | . | . | .
c1ccc(-n2cnc3c(NCCN4CCOCC4)nc(Nc4ccc(N5CCOCC5)cc4)nc32)cc1 | . | 59 | . | .
CCOc1ccc(-c2nc3cc(N)ccc3o2)cc1 | . | 76.1 | . | .
CCOc1ccccc1NC(=O)CSc1nc2ccc(OC)cc2cc1C#N | . | 48.1 | . | .
COc1ccc(COC(=O)C2=C(C)NC(=O)NC2c2ccc([N+](=O)[O-])cc2)cc1 (stereo not drawn) | . | 44 | . | .
c1csc(C(c2nnnn2C2CCCCC2)N2CCN3CCCC3C2)c1 (stereo not drawn) | . | 62 | . | .
COC(=O)c1ccc2c(=O)n(CCc3ccc(S(N)(=O)=O)cc3)c(SCC(=O)N3CCN(c4ccccc4OC)CC3)nc2c1 | . | . | . | .
CCOc1ccccc1N1CCN(C(=O)C2CCN(Cc3ccccc3O)CC2)CC1 | 62 | . | . | .
CNC(=O)c1ncccc1Nc1cc(Nc2ccc3c(c2)CC(=O)N3)ncc1C(F)(F)F | . | . | . | .
CCOc1ccccc1NC(=O)N(C)c1ccc(Oc2ccc(C)nn2)cc1 | . | . | . | .
SMILES | MITF inh | TEAD-YAP inh | FBW7 act | GPR151 ag
COc1ccc(C2Nc3ccccc3C(=O)N2c2ccc(C)cc2)cc1 (stereo not drawn) | . | . | . | .
CC(C)n1c(CN(C)Cc2ccccc2)nc2c1c(=O)n(C)c(=O)n2C | . | 49.6 | . | .
O=C(O)c1ccc(/C=N/Nc2nc3ccccc3s2)cc1 | . | . | . | .
CCc1ccc(-c2cn3cc(C)ccc3n2)cc1 | . | . | . | .
O=C1NC(=S)NC(=O)C1=Cc1cn(-c2ccccc2)nc1-c1cccs1 | 75 | . | . | .
CC(C)C[C@@H](NC(=O)[C@H](Cc1ccccc1)NC(=O)c1cnccn1)B(O)O | . | 62 | . | .
COc1ccc2cc(-c3nc4ccccc4[nH]3)c(=Nc3ccc(C(N)=O)cc3)oc2c1 | . | 66 | . | .
Cc1ccc(Nc2cc(C)nn2-c2nc(C)cc(=O)[nH]2)cc1 | . | 58.0 | . | .
CC1=NN(c2nc3ccccc3s2)C(=O)/C1=C(\C)N(C)C | . | 42.8 | . | .
